Assay [1] has as its system RAW-Dual. The experiment in a line: NF-kB SEAP reporter activity, fold change vs agonist alone; higher = enhanced NF-kB activity. Particulars: cytotoxicity flag (confluency mask): not cytotoxic. An outline of the steps: (§1)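 Library stock was pin-tooled at 50 nL into 384-well plates of RAW-Dual macrophages (50,000 cells/well, DMEM), followed 1 h later by a PRR agonist, and the cells were kept at 37 °C, 5% CO2. Supernatant collected after 20 hours was read for IRF by QuantiLuc luminescence and for NF-κB by QuantiBlue absorbance at 620 nm. Reporter activity is fold change over agonist-alone wells, and a well counted as cytotoxic when its IncuCyte confluency was below 70% of agonist controls in both mask sets.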

Assay [2] concerns RAW-Dual. Briefly: NF-kB SEAP reporter activity, fold change vs agonist alone; cytotoxicity flag (confluency mask): not cytotoxic; higher = enhanced NF-kB activity. An outline of the steps:
as §1

Setting [3] is: library stock concentration (final ~1000-fold dilution): 10 mM, agonist: Imiquimod (TLR7) […].
The mark [4] stands for this setting: library stock concentration (final ~1000-fold dilution): 10 mM, agonist: MPLA (TLR4) […].
The mark [5] stands for this setting: agonist: ODN 1826 (TLR9) 0.5 ug/mL.
Setting [6] is: agonist: Pam2CSK4 (TLR2/6) 0.1 ug/mL.
Where [7] appears, read: agonist: Pam3CSK4 (TLR2/1) 0.1 ug/mL.
The mark [8] stands for this setting: library stock concentration (final ~1000-fold dilution): .1 mM, agonist: Imiquimod (TLR7) […].
The mark [9] stands for this setting: library stock concentration (final ~1000-fold dilution): .1 mM, agonist: MPLA (TLR4) […].

Whole data set: some 2,900 compounds, median “NF-kB SEAP reporter activity, fold change vs agonist alone” near 0.99, cut for the highest 2% near 2.6. This excerpt belongs to a sample that is enriched for the highest values.

Regarding `CC1(C)CC(=O)c2c(C(F)(F)F)nn(-c3ccc(C(N)=O)c(NC4CCC(OC(=O)CN)CC4)c3)c2C1` (stereo not drawn), the figures for the “NF-kB SEAP reporter activity” value in the assay with RAW-Dual [1] (setting [3]) and with RAW-Dual [1] (setting [4]) were 0.916 and 0.907, respectively.
As to `CC1(C)CC(=O)c2c(C(F)(F)F)nn(-c3ccc(C(N)=O)c(NC4CCC(OC(=O)CN)CC4)c3)c2C1` (stereo not drawn) (library stock concentration (final ~1000-fold dilution): 10 mM), the “NF-kB SEAP reporter activity” value in the assay on RAW-Dual [2] (agonist: LPS (TLR4) 0.1 ug/mL) amounted to 0.226; with RAW-Dual [2] (setting [5]) it was 0.929; with RAW-Dual [2] (setting [6]), 0.113; in the assay with RAW-Dual [2] (setting [7]), 0.234.
For the molecule `CC#CC(=O)N1CCC(n2c(=O)n(-c3ccc(Oc4ccccc4)cc3)c3c(N)ncnc32)C1.Cl` (stereo not drawn), the “NF-kB SEAP reporter activity” value in the assay on RAW-Dual [1] (setting [3]) was 0.734; in the assay on RAW-Dual [1] (setting [4]), 0.814.
For `CC#CC(=O)N1CCC(n2c(=O)n(-c3ccc(Oc4ccccc4)cc3)c3c(N)ncnc32)C1.Cl` (stereo not drawn) (library stock concentration (final ~1000-fold dilution): 10 mM), the “NF-kB SEAP reporter activity” value in the assay with RAW-Dual [2] (agonist: LPS (TLR4) 0.1 ug/mL) was 0.647; in the assay on RAW-Dual [2] (setting [5]) it was 0.662; in the assay on RAW-Dual [2] (setting [6]) it was 0.378; with RAW-Dual [2] (setting [7]), 0.517.
Take `CCOC(=O)C=P(c1ccccc1)(c1ccccc1)c1ccccc1` (library stock concentration (final ~1000-fold dilution): 10 mM): the “NF-kB SEAP reporter activity” value was 0.964 with RAW-Dual [2] (agonist: LPS (TLR4) 0.1 ug/mL), 0.875 with RAW-Dual [2] (setting [5]), 0.894 in the assay with RAW-Dual [2] (setting [6]) and 0.912 in the assay on RAW-Dual [2] (setting [7]).
`CCOC(=O)C=P(c1ccccc1)(c1ccccc1)c1ccccc1`: the “NF-kB SEAP reporter activity” value was 0.715 in the assay with RAW-Dual [1] (setting [3]) and 1.05 in the assay with RAW-Dual [1] (setting [4]).
On the same counts, the results for `O=C(NCC(O)CN1CCc2ccccc2C1)c1ccnc(NC2CCC2)c1` (stereo not drawn) are 0.885 and 0.997.
Regarding `O=C(NCC(O)CN1CCc2ccccc2C1)c1ccnc(NC2CCC2)c1` (stereo not drawn) (library stock concentration (final ~1000-fold dilution): 10 mM), the “NF-kB SEAP reporter activity” value was found to be 0.908 in the assay with RAW-Dual [2] (agonist: LPS (TLR4) 0.1 ug/mL), 0.581 with RAW-Dual [2] (setting [5]), 1.03 with RAW-Dual [2] (setting [6]) and 0.884 in the assay with RAW-Dual [2] (setting [7]).
On the same counts, the results for `CN(c1ncccc1CNc1nc(Nc2ccc3c(c2)CC(=O)N3)ncc1C(F)(F)F)S(C)(=O)=O.O=S(=O)(O)c1ccccc1` (library stock concentration (final ~1000-fold dilution): 10 mM) are 0.207, 0.982, 0.147 and 0.882.
Turning to `CN(c1ncccc1CNc1nc(Nc2ccc3c(c2)CC(=O)N3)ncc1C(F)(F)F)S(C)(=O)=O.O=S(=O)(O)c1ccccc1`, the figures for the “NF-kB SEAP reporter activity” value in the assay on RAW-Dual [1] (setting [3]) and in the assay on RAW-Dual [1] (setting [4]) were 1.02 and 0.953, respectively.
With `CC(C)(F)CC(NC(c1ccc(-c2ccc(S(C)(=O)=O)cc2)cc1)C(F)(F)F)C(=O)NC1(C#N)CC1` (stereo not drawn) (library stock concentration (final ~1000-fold dilution): 10 mM), the “NF-kB SEAP reporter activity” value turned out to be 0.968 with RAW-Dual [2] (agonist: LPS (TLR4) 0.1 ug/mL), 1.15 with RAW-Dual [2] (setting [5]), 0.937 in the assay on RAW-Dual [2] (setting [6]) and 0.97 in the assay on RAW-Dual [2] (setting [7]).
For `CC(C)(F)CC(NC(c1ccc(-c2ccc(S(C)(=O)=O)cc2)cc1)C(F)(F)F)C(=O)NC1(C#N)CC1` (stereo not drawn), the “NF-kB SEAP reporter activity” value in the assay on RAW-Dual [1] (setting [3]) amounted to 0.932; in the assay on RAW-Dual [1] (setting [4]) it was 1.02.
For `COc1ccc2c(-c3ccc(O)c(C)c3)ccnc2c1`, the “NF-kB SEAP reporter activity” value in the assay on RAW-Dual [1] (setting [8]) was determined as 0.339; with RAW-Dual [1] (setting [9]), 1.1.
`COc1ccc2c(-c3ccc(O)c(C)c3)ccnc2c1` (library stock concentration (final ~1000-fold dilution): .1 mM): the “NF-kB SEAP reporter activity” value in the assay on RAW-Dual [2] (agonist: LPS (TLR4) 0.1 ug/mL) came out at 1.1; in the assay with RAW-Dual [2] (setting [5]), 1.07; in the assay on RAW-Dual [2] (setting [6]) it was 0.664; with RAW-Dual [2] (setting [7]), 0.85.
As for `Cc1cc(-c2ccnc3cc(O)ccc23)ccc1O`, the “NF-kB SEAP reporter activity” value is 1.38 in the assay on RAW-Dual [1] (setting [8]) and 2.06 in the assay with RAW-Dual [1] (setting [9]).
Regarding `Cc1cc(-c2ccnc3cc(O)ccc23)ccc1O` (library stock concentration (final ~1000-fold dilution): .1 mM), the “NF-kB SEAP reporter activity” value is 3.3 in the assay with RAW-Dual [2] (agonist: LPS (TLR4) 0.1 ug/mL), 1.31 in the assay on RAW-Dual [2] (setting [5]), 1.32 with RAW-Dual [2] (setting [6]) and 1.41 in the assay with RAW-Dual [2] (setting [7]).

(Values after the supplement of paper PMC10037445.)
